In the library only some 5.9% were active in any assay of this set; here they are far more common.
KB-3-1 cytotox: qHTS assay for MDR1-selective chemotherapeutics: Primary screen using the parental adenocarcinoma cell KB-3-1; KB-3-1 viability, CellTiter-Glo ATP luminescence, 72 h; Potency, µM (titrated, usually from 46.1 µM), most hits filed as cytotoxic; 400,000 compounds, 1.4% hits; AID 1347075, 2019; note: % is set by controls: 0 for no effect and ±100 for the full control effect; nearly all actives have a fitted effect of over 60% in size
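Parental KB-3-1 adenocarcinoma cells in phenol-red-free DMEM with 10% FBS were pin-treated with compounds at several concentrations, incubated 72 h at 37 °C, and viability read by CellTiter-Glo luminescence; concentration-effect curves were fitted after normalization.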
KB-V1 MDR tox: qHTS assay for MDR1-selective chemotherapeutics: Primary screen using the drug-selected MDR subline cells KB-V1; KB-V1 MDR cells viability, CellTiter-Glo, 72 h; Potency, µM (series often up to 46.1 µM), hits mostly cytotoxic; 400,000 compounds, 3.4% hits; note: % is set by controls: 0 for no effect and ±100 for the full control effect; nearly all actives have a fitted effect of over 60% in size
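qHTS viability screen in drug-selected KB-V1 MDR cells: 72 h compound treatment at 37 degrees C, ATP luminescence end point.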
ATXN viability: Viability Counterscreen for Primary qHTS for Inhibitors of ATXN expression; 400,000 compounds, 0.49% hits; Potency, µM (series often up to 56.7 µM), most hits filed as cytotoxic; S2 cells (HEK-293 line with an ATXN2-luciferase reporter) viability, CellTiter-Fluor protease fluorescence, 24 h; note: nearly all actives have a fitted effect of over 40% in size
ATXN2 expr inh: Primary qHTS for Inhibitors of ATXN expression | Potency, µM (series often up to 57 µM), inactives show at the top dose activity change, negative = inhibition, usual class: inhibitors | AID 1745845, 2022 | 360,000 compounds, 0.72% hits | HEK-293 ATXN2-luciferase reporter, luminescence, 24 h; note: % is set by controls: 0 for no effect and ±100 for the full control effect; nearly all actives have a fitted effect of over 55% in size
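qHTS (up to 57 uM final) was run with 24 h compound exposure of reporter cells at 37 °C. Each well was multiplexed: SteadyGlo luminescence measured ATXN2-luciferase expression after a fluorogenic Gly-Phe-AFC viability readout (25 uM final).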
HepG2 tox: qHTS for Inhibitors of TGF-b: Cytotox Counterscreen | 410,000 compounds, 0.76% hits | Potency, µM (series often up to 46.1 µM), for inactives: top-dose activity change, negative = cytotoxicity, usual class: cytotoxic | HepG2 CAGA-GFP viability, ATP luminescence, 18 h | AID 588856, 2011
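CellTiter-Glo luminescence gave cytotoxicity after 18 hours at 37 degrees C. The cells were HepG2 CAGA-GFP in 1% FBS DMEM, stimulated with 500 pg/mL TGF-beta after compound addition. %Activity was normalised to no-cell wells (complete cell-killing) and DMSO (no toxicity), and curves were fitted and classified.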
TGFb inhibitor: qHTS for Inhibitors of TGF-b | Potency, µM (titrated, usually from 46.1 µM), for the others: at the highest dose activity, negative = inhibition, hits mostly inhibitors | HepG2 CAGA-GFP TGF-b/SMAD3 reporter, GFP fluorescence, 18 h; TGF-beta stimulated, 500 pg/mL final | 410,000 compounds, 1.2% hits; note: % is set by controls: 0 for no effect and ±100 for the full control effect; nearly all actives have a fitted effect of over 65% in size
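TGF-beta reporter screen: HEPG2 CAGA-GFP, 1% FBS, 500 pg/mL TGF-beta final, 18 h; per-cell GFP summed per well; curves fitted and categorized by class.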
* = called active by the depositor; i = inactive; u = inconclusive; x = not tested or not shown; ! = repeats disagree. Calls come from the whole dose curve; as a rule, active = well fitted curve in the direction sought with a large enough effect; inconclusive = small, poorly fitted or top-dose-only effect, or another doubt; inactive = no such curve, though single readings can be large; an effect the other way counts as inactive or inconclusive. Potency is the fitted concentration of half-maximal effect.

SMILES	KB-3-1 cytotox	KB-V1 MDR tox	ATXN viability	ATXN2 expr inh	HepG2 tox	TGFb inhibitor
COC(=O)C1=C(C)NC(=O)NC1c1cn(-c2ccccc2)nc1-c1cccs1 (stereo not given)	i	i	i	1%	-30%	3%
Cc1ccc(Cn2c(C)c(C(=O)NCc3cccc(C(F)(F)F)c3)sc2=O)cc1	i	u	i	6%	-8%	-27%
Cc1cnc2c(C)cccc2c1C	i	i	x	x	26%	-7%
C=CC(=O)Nc1cccc(Oc2cc(Cl)nc3[nH]ccc23)c1	u	18µM*	18µM*	u	-21%	u
Cc1ccc(CN2CCCn3nc(C(=O)NCCC(C)C)cc3C2=O)cc1	i	i	i	8%	5%	-12%
CC(=O)Nc1ccc(S(=O)(=O)Nc2ccc(Cl)cn2)cc1	i	i	u	-13%	2%	15%
Cc1ccc(-n2nnnc2SCC(=O)Nc2sccc2C#N)cc1	i	18µM*	i	3%	12%	-13%
COc1ccccc1-c1ncn(Cc2cccc(-c3ccccc3)c2)c1-c1ccco1	u	15µM*	x	x	x	x
COc1cc2c(C(=O)N3CCN(c4ccccc4C)CC3)c(C)oc2cc1Br	u	5.8µM*	i	2%	7%	1%
CCCCn1cnc2c(sc3nc4c(cc32)CSC(C)(C)C4)c1=O	i	21µM*	i	-3%	-1%	-3%
CC(C)C(c1nnnn1C1CCCCC1)N1CCc2ccccc21 (stereo not given)	i	i	i	-1%	-11%	-3%
CCCCn1c(SCC(=O)Nc2ccc3c(c2)OCO3)nc2c1c(=O)n(C)c(=O)n2C	21µM*	5.8µM*	i	-27%	-2%	u
Cc1ccc(C2=NC(C(F)(F)F)(C(F)(F)F)c3c(n(-c4ccc(F)cc4)c(=O)[nH]c3=O)N2)cc1	10µM*	21µM*	i	-12%	-15%	u
CN(C)c1ccc(C(=O)/C=C/c2cccnc2)cc1	18µM*	u	i	60%	-65%	u
O=C(CSc1nccn1-c1ccc(Cl)cc1)Nc1cccc2ccccc12	x	x	x	x	2%	-16%
COc1ccc(-c2nnc(N3CCCCC3)c3ccccc23)cc1	u	12µM*	i	u	-8%	-41%
CCc1cccc(-n2nnc(-c3nc(-c4cccs4)no3)c2N)c1	x	x	x	x	-15%	-1%
COc1ccc(-c2cc3nc(NCc4ccc(NC(C)=O)cc4)n(C)c(=O)c3s2)cc1OC	i	i	i	9%	-2%	-1%
O=C(Nc1ccc(S(=O)(=O)Nc2ccccc2)cc1)C1COc2ccccc2O1 (stereo not given)	i	i	i	-24%	-26%	13µM*
Cc1c(C(=O)OCc2ccccc2)[nH]c2c1C(=O)CC(c1ccco1)C2 (stereo not given)	0.58µM*	u	u	-13%	-44%	2.5µM*
O=C(Nc1cccc(-c2nnc(-c3ccccc3)o2)c1)c1ccc(Br)o1	i	21µM*	35µM*	u	-45%	u
Cc1ccc(CN(C(=O)c2csnn2)C(C(=O)NC2CCCC2)c2ccco2)cc1 (stereo not given)	u	u	i	8%	1%	0%
CCOc1ccc(NC(=O)CSc2nnc(C3CC3)n2C2CC2)cc1	i	13µM*	i	-7%	-3%	-3%
S=C(NCCN1CCOCC1)N/N=C/c1cccs1	i	i	5µM*	x	8.9µM*	4.5µM*
COc1cccc(-c2cc3nc(Nc4ccc(OC)c(OC)c4)n(C)c(=O)c3s2)c1	i	i	u	-37%	-10%	u
SMILES	KB-3-1 cytotox	KB-V1 MDR tox	ATXN viability	ATXN2 expr inh	HepG2 tox	TGFb inhibitor
CCN(CC)S(=O)(=O)c1ccc(N2CCOCC2)c(NC(=O)c2cccc3c(=O)c(C)c(-c4ccccc4)oc23)c1	i	21µM*	i	x	2%	-10%
COc1ccc(-c2ccc(CCC(=O)O)n2CC(=O)Nc2cccc(C(F)(F)F)c2)cc1	i	i	i	-22%	-9%	-7%
COc1ccc(/C=N/NS(=O)(=O)c2ccccc2)cc1OS(=O)(=O)c1ccc(C)cc1	i	18µM*	i	-7%	1%	-21%
Cc1c(C(=O)N2CC(C)OC(C)C2)sc2nc(-c3ccc(F)cc3)cn12 (stereo not given)	u	8.2µM*	i	1%	17%	8%
COC(=O)c1c(C)nn(-c2ccc(F)cc2)c1-n1cccc1	x	x	x	x	-15%	x
CCOc1cc(CNc2ccc3c(c2)OCCO3)cc(Br)c1OCC	5.2µM*	2.6µM*	i	2%	-12%	u
COC(=O)c1ccc(-n2nnnc2SCC(=O)N2CCCCC2)cc1	i	21µM*	i	-3%	-2%	12%
CC(C)c1ccc(CC(=O)N2CCC2(C)C(=O)Nc2ccc3c(c2)OCO3)cc1 (stereo not given)	u	21µM*	i	4%	-22%	-18%
CCN(CC(=O)Nc1ccc(OC)cc1)C(=O)c1oc2c(Cl)cccc2c1C	i	i	i	-1%	-8%	8%
CCC(=O)N1Cc2cc(C(=O)Nc3nccs3)nc(-c3cccc(-c4ccccc4OC)c3)c2[C@H]1CCO	i	u	u	u	x	x
COc1ccc(-c2cc(C)no2)cc1S(=O)(=O)N1CC(C)Oc2ccccc21 (stereo not given)	x	x	x	x	-15%	1%
CC(=O)c1ccc(-c2ccc(C(=O)Nc3nc(-c4ccccn4)cs3)o2)cc1	u	u	i	-38%	-58%	13µM*
Cc1noc(/C=C/c2ccccc2F)c1S(=O)(=O)N1CCC(C(=O)N(C)Cc2ccco2)CC1	x	x	x	x	-18%	u
O=c1c2sc(-c3ccccc3)cc2nc2n1CCCCC2	i	12µM*	i	61%	-29%	0%
COc1cc(/C=N/Nc2nc(N3CCCC3)nc(N3CCCC3)n2)ccc1O	i	i	i	1%	-18%	-2%
CCCSc1ncc(Cl)c(C(=O)Nc2c(C(=O)c3ccc(C)cc3)oc3ccccc23)n1	x	x	x	x	5%	x
c1ccc(-c2noc(-c3ccc4ccccc4c3)n2)nc1	u	5.8µM*	i	2.2µM*	-57%	0%
Cc1nn(C)c(C)c1CN(Cc1nc(-c2ccc(F)cc2F)oc1C)C1CC1	i	u	i	-12%	-2%	-26%
CCCCOc1cccc(C(=O)NC(=S)Nc2cccnc2)c1	i	18µM*	i	-2%	-5%	u

Source: PubChem
